High-throughput results (PubChem)
An excerpt weighted towards active compounds, which were near 0.52% of everything screened.
Epigenetic derep: derepresses silenced GFP reporter in murine cells; Potency, µM (titrated, usually from 53.9 µM), without a hit: at the top dose GFP activation, most hits filed as activators; 280,000 tested, 0.2% active; murine LDR cells, GFP reporter derepression, 30 h; also: potency is read from the fitted curve at half-maximal effect; % of control where 0% means no effect; nearly all actives have a fitted effect of over 60% in size
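In this reporter-derepression format, murine cells bearing a silenced integrated CMV-GFP locus incubate with test compound (30 h, 37 C), then are washed and imaged; fluorescent objects of 20–120 um count as induced cells.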
PINK1 expr mod: modulators of PINK1 expression | Potency, µM (titrated, usually from 76.6 µM), for inactives: at the highest dose activation (PINK1 increase), usual class: activators | AID 624263 | PINK1 immunofluorescence, high-content cytometry, 24 h | 410,000 tested, 0.2% active; active = well fitted activation curve with a large enough effect; inconclusive = small, poorly fitted or top-dose-only effect; cell line not stated here; also: potency is read from the fitted curve at half-maximal effect; % of control where 0% means no effect; nearly all actives have a fitted effect of over 65% in size
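Cells are seeded, rested 12 hours, then given compound at five concentrations or DMSO for 24 hours. After fixation, blocking and antibody staining, PINK1 amount and mitochondrial localization are scored; CCCP serves as control.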
Vif-A3F inh: blocks the Vif interaction with APOBEC3F | 390,000 tested, 0.2% active | Potency, µM (series often up to 46.1 µM), for the others: at the top dose activity, negative = active | HeLa A3F-eYFP + Vif (tagged APOBEC3F with the HIV-1 protein that degrades it), YFP fluorescence increase; also: potency is read from the fitted curve at half-maximal effect; % of control where 0% means no effect; nearly all actives have a fitted effect of over 65% in size
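HeLa cells stably expressing A3F-eYFP plus Vif, plated and incubated overnight at 37 deg C, then exposed to compounds overnight at 37 deg C. Blocked degradation read as raised yellow fluorescence (Ex 488/Em 500-530).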
Vif-A3G inh: Vif-A3G binding inhibition | Q9HC16 | HeLa A3G-eYFP + Vif (tagged APOBEC3G with the HIV-1 protein that degrades it), YFP fluorescence, overnight | Potency, µM (titrated, usually from 46.1 µM), inactives show at the top dose activity, negative = active, usual class: inhibitors | 410,000 tested, 0.076% active | AID 602310; also: potency is read from the fitted curve at half-maximal effect; % is scaled to controls: 0 for no effect and ±100 for the full control effect; nearly all actives have a fitted effect of over 60% in size
Target sequence (Q9HC16 whole entry, looked up): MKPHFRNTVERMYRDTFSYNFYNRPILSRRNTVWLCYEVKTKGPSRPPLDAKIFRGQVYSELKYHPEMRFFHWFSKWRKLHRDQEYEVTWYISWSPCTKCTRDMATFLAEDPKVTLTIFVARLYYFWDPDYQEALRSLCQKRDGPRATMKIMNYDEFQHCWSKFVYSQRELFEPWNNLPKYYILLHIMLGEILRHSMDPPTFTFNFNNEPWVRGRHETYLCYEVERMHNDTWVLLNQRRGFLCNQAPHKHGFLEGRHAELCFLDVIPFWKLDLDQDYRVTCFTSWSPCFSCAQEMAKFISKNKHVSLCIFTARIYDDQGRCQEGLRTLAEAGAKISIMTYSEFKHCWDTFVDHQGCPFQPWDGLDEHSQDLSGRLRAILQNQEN
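HeLa cells stably expressing Vif and C-terminally eYFP-tagged A3G, seeded overnight at 37 deg C, then exposed to compound by pintool overnight at 37 deg C. Rise in yellow fluorescence (Ex 488/Em 500-530, Acumen) marks blocked Vif-driven A3G degradation.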
Parental c127i: changes parental c127i cell counts in epigenetic modulator counter-screen; 60 tested, 20% active; Potency, µM, for the others: top-dose fluorescent cell count, usual class: activators; mouse c127i parental cells, fluorescent cell count, 30 h; shares compounds with Epigenetic derep
* marks the source's active call; other numbers are inactive results; ? = inconclusive; . = no result given; [ ] = another dose, or the depositor's remark. Unless noted, calls follow the shape of the dose curve; as a rule, active = well fitted curve in the direction sought with a large enough effect; inconclusive = small, poorly fitted or top-dose-only effect, or another doubt; inactive = no such curve, though single readings can be large; an effect the other way counts as inactive or inconclusive.

SMILES	Epigenetic derep	PINK1 expr mod	Vif-A3F inh	Vif-A3G inh	others
CC(=O)C12CCCCC1CC1[C@@H]3CC(C)C4=CC(=O)CC[C@]4(C)C3CC[C@@]12C (stereo partly specified)	.	15.8µM*	2.3%	-0.4%
COc1ccc(C(=O)C2CCCN(Cc3cccn3-c3ccccn3)C2)c(OC)c1 (stereo unspecified)	-0.2%	39.8µM*	17.4%	6.9%
COc1ccc(-c2ccnc(-n3ncc(C(=O)NCc4cccnc4)c3C3CC3)n2)cc1F	.	1.1%	.	.
Cc1cc(=O)c2c(O)c3c(O)cc(=O)c4c3c3c(cc(O)c1c23)C(C)(C)C=4O	15.8µM*	.	.	.
N#CC1=C(N)n2c(s/c(=C\c3cccs3)c2=O)=C(C#N)C1c1cccs1 (stereo unspecified)	10µM*	?	?	?	Parental c127i=14.1µM*
Clc1ccccc1C1CC(c2ccccc2)=Nc2ccccc2N1 (stereo unspecified)	0.0%	18.3%	20µM*	-22.3%
O=C1/C(=C/c2ccc(Br)cc2)Oc2cc(O)ccc21	.	?	-9.0%	-13.7%
Brc1ccccc1C1CC(c2ccccc2)=Nc2ccccc2N1 (stereo unspecified)	-1.9%	3.5%	?	-8.7%
CC(C)N1CCc2c(sc(NC(=O)c3ccc(S(=O)(=O)N(C)C4CCCCC4)cc3)c2C(N)=O)C1	?	1.7%	?	?
COCCNC(=S)N/N=C(\C)c1ccc(OC(F)F)cc1	0.0%	-1.0%	25.1µM*	-0.6%
O=C(O)Cc1sc(NC2CCCCC2)nc1-c1ccc(Cl)cc1	.	4.8%	25.1µM*	-27.3%
CC(C)(C)S(=O)(=O)/C(C#N)=N/Nc1ccc(Cl)cc1	-0.5%	28.2µM*	-1.9%	-1.2%
CCN(CC)c1ccc(N)cc1	.	14.1µM*	-0.7%	-12.6%
CCSc1nsc(NC(=O)Nc2ccc(F)cc2F)n1	.	22.4µM*	-11.7%	3.9%
C[n+]1ccccc1/C=C1\Sc2ccccc2N1CCO	.	0.4%	-12.5%	-15.1%
Nc1ccccc1SC(CC(=O)c1ccccc1)c1ccccc1 (stereo unspecified)	.	1.9%	?	-5.7%
COC(=O)C1CCN(Cc2ccc3c(c2)CN(C(=O)c2ccc4nc(C)c(C)nc4c2)CCO3)CC1	.	0.9%	.	.
Cc1ccc(CNC(=O)Cn2cc(C(=O)c3ccc(Cl)cc3)c(=O)c3ccc(C)nc32)cc1	5.9%	-0.1%	12.6µM*	-16.5%
COc1ccc(NC(=O)NC(C)c2ccncc2)cc1OC (stereo unspecified)	0.0%	11.2µM*	-4.1%	1.0%
O=C1/C(=C/c2ccc([N+](=O)[O-])cc2)Oc2cc(O)ccc21	.	?	22.4µM*	-1.6%
CC(C)CN(c1ccccc1)S(=O)(=O)c1nnc(NC(=O)C2CCCCC2)s1	28.2µM*	-0.5%	1.4%	4.6%
OC1(c2cccnc2)CCN(Cc2ccc3c(c2)CN(Cc2cccc(F)c2F)CCO3)CC1	.	-0.5%	.	.
CCOC(=O)c1ccc(Cl)c(NC(=O)c2ccc(-c3ccccc3)cc2)c1	0.0%	.	-2.2%	-10.3%
CC(C)C(=O)NCC1CCC2(CCN(Cc3ccc(-c4cccc(Cl)c4)o3)CC2)O1 (stereo unspecified)	.	0.7%	.	.
CC1(C)CC(=Cc2cc(O)ccc2[N+](=O)[O-])C(=O)c2ccccc21	.	20µM*	-17.3%	-16.7%
SMILES	Epigenetic derep	PINK1 expr mod	Vif-A3F inh	Vif-A3G inh	others
Cc1ccc(-n2c(O)c(C=Nc3ccc4c(c3)OCO4)c3ccccc3c2=O)cc1C	?	?	?	-10.5%
CCOC(=O)c1cc([N+](=O)[O-])sc1NC(=O)c1ccc(S(=O)(=O)N2CC3(C)CC2CC(C)(C)C3)cc1 (stereo unspecified)	2.3%	2.51µM*	-5.7%	-1.7%
Cc1c(C(=O)NCC2CC2)sc2ncnc(NCCN3CCCCC3)c12	.	1.3%	.	.
Cc1ccc(S(=O)(=O)Nc2ccccc2CNc2ccc(Br)cn2)cc1	1.1%	15.8µM*	0.4%	-8.2%
CCOC(=O)/C(C#N)=N/Nc1ccccc1OC	2.7%	?	?	-20.3%
CC1=CN2C(=N)/C(=C/c3ccco3)C(=O)N=C2S1	-1.9%	-0.4%	-15.8%	-6.6%
Cc1cnc(-n2ncc(C(=O)NCCc3ccncc3)c2-c2cccs2)nc1-c1ccc(F)cc1	.	1.1%	.	.
Cc1ccccc1N(C)S(=O)(=O)c1nnc(NC(=O)C(C)C)s1	22.4µM*	1.1%	1.5%	3.5%
CC(C)C(=O)NC(=S)N(Cc1ccccc1)Cc1ccccc1	7.5%	0.9%	-8.6%	-5.0%
CC(C)N1CCc2c(sc(NC(=S)NC(=O)c3ccccc3)c2C#N)C1	0.0%	-0.9%	?	?
CO[C@H]1[C@H](NC(=O)c2ccco2)c2ccccc2C12CCN(Cc1ccc3cccc(F)c3n1)CC2	.	2.2%	.	.
Cn1cc(/C=C2\SC(=S)N(NC(=O)c3ccccc3Cl)C2=O)c2ccccc21	0.0%	0.3%	11.2µM*	?
Cc1cc(/C=C\c2ccc3cc(N(C)C)ccc3[n+]2C)c(C)n1-c1ccccc1	11.3%[16.9 µM]	?	3.16µM*	7.08µM*
CCOC(=O)/C(C#N)=N/Nc1ccc(S(=O)(=O)N2CCc3ccccc32)cc1	-1.0%	15.8µM*	5.3%	-15.9%
Cc1cc(C(C)(C)C)cc(C)c1C[n+]1ccc2ccccc2c1	.	44.7µM*	-12.2%	-0.9%
COc1cc(/C=C2\SC(N)=NC2=O)cc(Br)c1O	.	-0.6%	?	11.2µM*
COC(=O)c1sc2cc([N+](=O)[O-])cc(SCC(C)C)c2c1N	?	?	10µM*	10µM*
O=C(Nc1ccccc1)c1ccccc1NS(=O)(=O)c1ccc(Cl)s1	-0.8%	?	3.7%	-18.5%
CCN(CC)c1ccc(/C=c2/sc3nnc(-c4ccccc4C)n3c2=O)cc1	7.0%	.	1.26µM*	-3.4%
N#C/C(=C/c1ccc(N2CCCCC2)o1)c1cccc(F)c1	6.31µM*	7.08µM*	10µM*	?
CC(=O)N1CCC[C@H]1C(=O)NCC1Cc2cc(-c3cccc(OC(F)(F)F)c3)ccc2O1 (stereo partly specified)	.	0.2%	.	.
O=C(NCCN1Cc2ccccc2OC(c2ccsc2)C1)c1ccc2[nH]ccc2c1 (stereo unspecified)	.	-0.7%	.	.
O=C(Nc1ccc(OCC(F)(F)C(F)F)c(C(F)(F)F)c1)c1ccccc1	.	2.1%	5.5%	7.0%
CCCCN(CCCC)CC1OCc2ccccc2CO1	1.1%	3.98µM*	-20.1%	2.4%
